Screening data from PubChem BioAssay.
Compounds with a hit are over-represented: about 3.8% of the library has one in this group of screens.
Gli-Sufu antag: Gli-Sufu pathway antagonists, primary screen, luciferase luminescence, Sufu-KO-LIGHT cells, uHTS | Sufu-KO-LIGHT fibroblasts, Gli luciferase reporter luminescence | inhibition, % at 5 µM | 340,000 tested, 0.74% active | AID 588413, 2011;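 active = inhibition above about 55%, limit read from the data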;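 note: 0% = DMSO-treated cells and 100% = wells with medium but no cells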
Mdm2-MdmX inh: inhibitors of human Mdm2-MdmX association, primary screen, cell-based, luminescence, split luciferase, SaOS-2, uHTS; Protein Mdm4 (Homo sapiens) + E3 ubiquitin-protein ligase Mdm2 (Homo sapiens), …; SaOS-2 split-luciferase Mdm2/MdmX complementation; 330,000 tested, 3% active; inhibition, % at 8 µM;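 active = inhibition of at least 50% at 8 µM in the primary screen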
697 NFkB inh: inhibitors of PMA/ionomycin-induced NF-kB reporter, 697 cells, primary screen, B-cell NF-kB inhibitor project, cell-based, luminescence, uHTS. 697 B-cell NF-kB luciferase reporter, 16 h. inhibition, % at 4 µM. 330,000 tested, 0.33% active. AID 435022, 2010; in the data active = inhibition above about 35%
Jurkat NFkB inh: inhibitors of induced NF-kB luciferase reporter, primary screen, TCR NF-kB activation inhibitor project, cell-based, luminescence, uHTS. 330,000 tested, 0.53% active. Jurkat, PMA/ionomycin-induced NF-kB luciferase reporter. inhibition, % at 4 µM; in the data active = inhibition above about 50%
Shn3 3UTR inh: reduction of Shn3 3'UTR firefly luciferase signal, primary screen, Schnurri-3 inhibitor project, cell-based, Clone20 osteoblasts, set 2; 360,000 tested, 0.52% active; Clone20 osteoblast Shn3 3'UTR firefly luciferase, 24 h; inhibition, % at 12.5 µM;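 active = mean inhibition of at least 75% with every replicate also reaching 75%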;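 note: 0% = median of neutral control wells and 100% = pilot-screen positive control compound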
Mdm2 MdmX conf: Mdm2-MdmX complex disruptors, retested hits, confirmation, luminescence, single concentration | shares compounds with Mdm2-MdmX inh | AID 489028, 2010 | 10,000 tested, 55% active | inhibition, % at 8 µM | Mdm2-MdmX binding, luminescent assay; in the data active = inhibition above about 40%
FLuc counter: full-length luciferase signal inhibition, confirmation, counter-screen for Mdm2/MdmX interaction inhibitor project, cell-based, single concentration, SaOS-2; shares compounds with Mdm2-MdmX inh; SaOS-2 full-length luciferase counterscreen, luminescence; inhibition, % at 8 µM; 6,200 tested, 77% active;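 active = mean inhibition at 8 µM reaching about 37%, which flags the compound as non-specific, limit read from the data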;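 note: p53-null SaOS-2 cells with luciferase driven by a doxycycline-inducible promoter; compound on cells about two nights before reading with doxycycline added after day one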
* = called active by the depositor; . = no result given.

SMILES	Gli-Sufu antag	Mdm2-MdmX inh	697 NFkB inh	Jurkat NFkB inh	Shn3 3UTR inh	Mdm2 MdmX conf	FLuc counter
COc1ccc(C(NC(C)=O)c2cc(Cl)c3cccnc3c2O)cc1OC (centres undefined)	20.6	68.2*	-19.9	4.1	88.7*	76.1*	39.8*
COC(=O)c1cc(=O)n(CCc2ccc(OC)cc2)c(=Nc2ccc(F)c(Cl)c2)s1	11.4	71.5*	16.6	12.4	8.7	-3.3	.
Cc1cccc2sc(N(CCCN(C)C)C(=O)c3ccc(S(=O)(=O)N4CCc5ccccc5C4)cc3)nc12	27.4	63.6*	-36.4	32.9	16.3	24.4	.
CC(C)=C[C@H]1C[C@H](C)[C@H]2CC[C@H](C)c3c(O[C@@H]4O[C@@H](C)[C@@H](O)[C@@H](O)[C@@H]4O)c(O)c(C)c1c32	.	.	.	.	2.9	.	.
CN(C)CCCN(C(=O)c1ccc(C(=O)c2ccccc2)cc1)c1nc2cc3c(cc2s1)OCCO3	8.6	53.5*	-21.9	-76.1	-1.6	38.8	87.4*
COc1cc(/C=N/NC(=O)Nc2cccc3nsnc23)cc(OC)c1OC	8.9	.	.	.	6.6	.	.
Cc1cccc(NC(=O)CSc2nc3ccc(NC(=O)CSc4nnnn4-c4ccccc4)cc3s2)c1C	.	58.5*	16.8	0.9	.	-5.1	.
C/C(=N\NC(=O)c1cc(Br)ccc1O)c1ccccn1	66.5*	57.5*	-134.9	-28.3	51.1	39.1	49.6*
Cc1cc(CN(C)C)c(O)c(C2(C)CCCCC2)c1	4.0	19.7	2.1	-4.1	23.5	.	.
CCCc1cc(=O)[nH]c(SCC(=O)c2cc(C)n(CC(F)(F)F)c2C)n1	4.1	8.2	-12.0	2.1	2.2	.	.
O=C(O)CN1C(=O)/C(=C/c2ccccc2Cl)Oc2ccccc21	4.3	-8.6	2.4	0.9	-8.9	.	.
CCN(CC)CCCN(C(=O)c1cccc(C)c1)c1nc(-c2ccc(OC)cc2)cs1	.	55.9*	-28.1	-8.1	10.6	34.0	83.6*
Cc1cccc(NC(=O)C(C)OC(=O)c2ccccc2NS(=O)(=O)c2cc(C)c(C)c([N+](=O)[O-])c2)c1 (centres undefined)	7.0	61.5*	12.4	10.4	7.4	16.0	.
CCc1ccc(NC(=O)COC(=O)/C=C/c2c(C)nn(C3CCS(=O)(=O)C3)c2Cl)cc1 (centres undefined)	3.2	5.0	15.9	3.2	-2.1	.	.
Cc1nn(C)cc1CN(C)C(=O)C1CCC(=O)N(CCc2cccc(F)c2)C1 (centres undefined)	.	.	.	.	-40.4	.	.
CCc1ccn2cc(-c3cc(-c4ccccc4)no3)nc2c1	55.7*	65.7*	-32.0	29.1	29.8	67.0*	95.2*
CN(C)/C=C/c1c([N+](=O)[O-])c2ccc(O)cc2n1-c1ccccc1	-13.8	61.4*	-8.9	5.2	4.3	67.9*	53.6*
O=C(COC(=O)c1ccc[n+]([O-])c1)Nc1ccc(Cl)cc1[N+](=O)[O-]	-3.6	-22.3	11.4	3.9	-4.5	.	.
Cc1ccc(S(=O)(=O)NN2CCCCCC2)cc1	.	.	.	.	9.2	.	.
Cc1ccc2nc(-c3ccccn3)cc(C(=O)Nc3ccc(S(=O)(=O)N4CCOCC4)cc3)c2c1	16.7	35.7	4.8	6.6	37.9	.	.
O=C(CSc1nnc2c(n1)[nH]c1ccccc12)Nc1nncs1	-14.7	21.3	1.1	18.4	-6.3	.	.
Cc1cccc(COCC(Cc2ccccc2)N2CCN(C(=O)c3cc(Cl)cc(Cl)c3)CCC2=O)c1 (centres undefined)	19.6	50.4*	-18.1	-1.9	19.2	27.2	.
COc1cc(-c2nc3cnccn3c2Nc2ccc(C)cc2)ccc1O	-2.5	68.9*	-20.8	-27.2	7.7	7.8	.
CC(=O)c1ccc(NC(=O)CN2CCN(CC(=O)Nc3ccc(C(C)=O)cc3)CC2)cc1	-14.8	-5.7	0.5	-3.7	-0.7	.	.
CCN(CC(=O)Nc1ccc2c(c1)OCCO2)C(=O)CC(NC(C)=O)c1ccccc1 (centres undefined)	-10.7	23.1	3.9	27.7	-12.7	.	.
SMILES	Gli-Sufu antag	Mdm2-MdmX inh	697 NFkB inh	Jurkat NFkB inh	Shn3 3UTR inh	Mdm2 MdmX conf	FLuc counter
O=C(Nc1nc2cc(Cl)ccc2s1)C1CCCN(S(=O)(=O)c2cccc3cccnc23)C1 (centres undefined)	-1.5	57.8*	-24.6	-0.9	28.9	6.7	.
O=C(CSc1nc2ccccc2c(=O)n1-c1ccccc1)N1CCc2ccccc21	11.3	54.9*	3.8	1.2	30.9	68.0*	80.6*
Cc1cc(S(=O)(=O)c2ccc([N+](=O)[O-])cn2)ccc1Br	6.3	99.4*	-34.7	1.9	98.2*	98.5*	39.4*
Cc1cnc(=O)[nH]c1SCC(=O)Nc1nccs1	3.6	36.0	-8.6	-6.8	2.3	.	.
O=C(Nc1nc(-c2ccc(Cl)s2)cs1)c1ccco1	-9.8	-54.2	-61.8	-35.6	-84.0	.	.
CCC/C=N/Nc1nc2ccccc2s1	-69.2	-66.3	-91.7	-95.2	-107.9	.	.
CC(=O)c1ccc(NC(=O)C2=CC(c3cccs3)=NS(=O)(=O)N2C)cc1	-9.1	34.2	-15.7	7.0	9.1	.	.
CCc1ccc(OCCNc2cc(N3CCNC(C)C3)ccc2[N+](=O)[O-])cc1 (centres undefined)	11.7	95.2*	-1.8	14.5	89.2*	38.4	75.5*
O=C(NCCCN1CCCCCC1)c1ccc2c(Cl)c3c(nc2c1)CCCC3	3.0	58.6*	-0.7	-5.0	-0.2	21.1	.
CC1(Cc2cc(Cl)ccc2C(F)(F)F)C(=O)Nc2cc(C(F)(F)F)ccc21 (centres undefined)	.	.	.	.	13.1	.	.
O=C(NC1(Cc2ccccc2)CCN(CCCc2ccccc2)C1=O)c1ccccc1 (centres undefined)	9.8	63.9*	1.7	9.6	62.5	54.0*	40.0*
c1ccc(CN2CCC(Nc3nc(-c4cccs4)nc4ccccc34)CC2)cc1	26.5	93.4*	-38.8	-19.3	-6.4	33.8	73.7*
COCCn1c(=NC(=O)c2ccc(S(=O)(=O)N3CCc4ccccc4C3)cc2)sc2cc(OC)ccc21	7.5	69.4*	4.3	2.7	1.8	14.3	.
COc1nc(/C=C/N(C)C)c([N+](=O)[O-])c(OC)n1	3.7	52.0*	-17.2	-1.5	-12.4	21.8	.
O=C(C[C@@H]1C/C=C\C[C@@H](Cc2ccc(F)cc2)C(=O)OC[C@@H](Cc2ccccc2)NC1=O)N[C@H](CO)Cc1ccccc1	-24.7	80.1*	0.5	-9.9	10.5	66.5*	40.6*
COc1ccccc1N(C)S(=O)(=O)c1ccc(C(=O)Nc2ccncc2)cc1	21.3	29.0	-9.3	8.7	43.1	.	.
